Results from the supplement of paper PMC6411743.
± gives the standard deviation of the averaged measurements. Of roughly 6,500 targets only a part is listed; those with the largest changes were picked by preference.

Compound: Nc1ncnc2c1ncn2[C@@H]1O[C@H](COP(=O)(O)OP(=O)(O)OP(=O)(O)O)[C@@H](O)[C@H]1O [adenosine triphosphate]
Assay: NP40-soluble protein abundance relative to vehicle (solubility fold change) (ratio); higher = more soluble protein in presence of ATP
Method in brief: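 Across three independent experiments, values are fold changes against the detergent-processed vehicle for each replicate, based on vsn-normalised intensities. The samples were Jurkat crude lysate treated with eight concentrations (0.1 to 10 mM) for 10 min at room temperature and then 3 min at 37 °C. Lysate was solubilised with 0.8% NP40 and benzonase, ultracentrifuged, and the supernatant analysed by TMT-labelled LC-MS/MS.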

Sequence of UniProt O95232 (O95232 whole entry, one chain of several): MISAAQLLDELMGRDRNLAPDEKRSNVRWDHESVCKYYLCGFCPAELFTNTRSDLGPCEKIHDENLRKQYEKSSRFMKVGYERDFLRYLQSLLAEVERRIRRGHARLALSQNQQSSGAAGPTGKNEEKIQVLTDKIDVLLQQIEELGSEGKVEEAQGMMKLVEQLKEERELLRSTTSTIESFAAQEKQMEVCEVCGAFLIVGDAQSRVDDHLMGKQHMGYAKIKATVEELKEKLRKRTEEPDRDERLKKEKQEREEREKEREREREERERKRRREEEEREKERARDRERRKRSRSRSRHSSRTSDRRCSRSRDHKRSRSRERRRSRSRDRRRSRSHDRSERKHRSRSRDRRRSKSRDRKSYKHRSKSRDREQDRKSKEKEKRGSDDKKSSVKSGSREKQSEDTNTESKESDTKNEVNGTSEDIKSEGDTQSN
Sequence of UniProt Q9Y592 (Q9Y592 whole entry, one chain of several): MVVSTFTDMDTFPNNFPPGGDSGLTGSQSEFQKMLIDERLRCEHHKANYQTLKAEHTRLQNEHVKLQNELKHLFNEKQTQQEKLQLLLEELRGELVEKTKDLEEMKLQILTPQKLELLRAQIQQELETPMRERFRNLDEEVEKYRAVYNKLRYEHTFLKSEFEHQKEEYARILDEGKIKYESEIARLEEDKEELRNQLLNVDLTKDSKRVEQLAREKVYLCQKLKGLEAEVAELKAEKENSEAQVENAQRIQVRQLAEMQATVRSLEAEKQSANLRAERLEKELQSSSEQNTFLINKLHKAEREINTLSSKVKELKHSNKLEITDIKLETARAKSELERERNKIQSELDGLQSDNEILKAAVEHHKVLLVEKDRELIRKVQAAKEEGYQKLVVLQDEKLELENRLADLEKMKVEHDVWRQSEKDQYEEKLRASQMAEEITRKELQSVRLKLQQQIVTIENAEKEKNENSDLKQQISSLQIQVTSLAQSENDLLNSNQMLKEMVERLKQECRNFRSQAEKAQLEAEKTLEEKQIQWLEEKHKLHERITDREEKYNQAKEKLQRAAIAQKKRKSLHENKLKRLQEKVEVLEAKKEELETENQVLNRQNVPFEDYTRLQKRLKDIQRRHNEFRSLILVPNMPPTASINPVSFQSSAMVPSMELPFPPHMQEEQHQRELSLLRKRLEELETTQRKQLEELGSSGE
Sequence of UniProt O15169 (O15169 whole entry): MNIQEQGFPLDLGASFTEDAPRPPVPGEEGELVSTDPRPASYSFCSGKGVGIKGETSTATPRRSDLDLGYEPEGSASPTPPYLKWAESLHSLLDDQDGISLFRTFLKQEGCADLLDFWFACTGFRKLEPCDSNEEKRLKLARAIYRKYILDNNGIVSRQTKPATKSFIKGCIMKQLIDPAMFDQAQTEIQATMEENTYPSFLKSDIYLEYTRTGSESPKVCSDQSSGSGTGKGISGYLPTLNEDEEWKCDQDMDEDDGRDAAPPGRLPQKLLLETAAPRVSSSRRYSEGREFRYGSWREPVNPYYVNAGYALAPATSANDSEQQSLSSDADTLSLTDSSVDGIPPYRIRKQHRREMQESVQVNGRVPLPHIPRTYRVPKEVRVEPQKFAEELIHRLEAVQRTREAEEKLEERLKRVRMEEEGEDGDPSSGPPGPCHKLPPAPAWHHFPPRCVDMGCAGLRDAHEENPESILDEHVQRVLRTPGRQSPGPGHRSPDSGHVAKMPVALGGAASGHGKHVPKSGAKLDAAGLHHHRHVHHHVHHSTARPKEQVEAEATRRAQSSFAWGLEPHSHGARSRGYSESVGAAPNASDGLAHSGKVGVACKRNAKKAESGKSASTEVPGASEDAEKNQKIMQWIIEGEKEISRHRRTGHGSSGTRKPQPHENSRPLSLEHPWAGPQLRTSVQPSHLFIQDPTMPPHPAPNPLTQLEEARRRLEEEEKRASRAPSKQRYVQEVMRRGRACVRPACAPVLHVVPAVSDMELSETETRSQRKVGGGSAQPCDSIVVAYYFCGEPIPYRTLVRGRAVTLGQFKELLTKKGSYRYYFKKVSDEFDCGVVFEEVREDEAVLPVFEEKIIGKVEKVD
Sequence of UniProt P04406 (P04406 whole entry, looked up, one chain of several): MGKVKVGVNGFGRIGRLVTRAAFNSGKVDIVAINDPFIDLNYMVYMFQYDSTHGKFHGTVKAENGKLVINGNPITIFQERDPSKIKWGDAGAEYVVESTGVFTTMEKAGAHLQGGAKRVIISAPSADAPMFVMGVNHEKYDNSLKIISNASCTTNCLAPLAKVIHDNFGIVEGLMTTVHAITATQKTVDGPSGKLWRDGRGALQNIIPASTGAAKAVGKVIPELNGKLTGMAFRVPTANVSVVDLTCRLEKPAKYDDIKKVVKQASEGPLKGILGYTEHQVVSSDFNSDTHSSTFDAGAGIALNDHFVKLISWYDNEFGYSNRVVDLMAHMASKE
Sequence of UniProt P01130 (P01130 whole entry, one chain of several): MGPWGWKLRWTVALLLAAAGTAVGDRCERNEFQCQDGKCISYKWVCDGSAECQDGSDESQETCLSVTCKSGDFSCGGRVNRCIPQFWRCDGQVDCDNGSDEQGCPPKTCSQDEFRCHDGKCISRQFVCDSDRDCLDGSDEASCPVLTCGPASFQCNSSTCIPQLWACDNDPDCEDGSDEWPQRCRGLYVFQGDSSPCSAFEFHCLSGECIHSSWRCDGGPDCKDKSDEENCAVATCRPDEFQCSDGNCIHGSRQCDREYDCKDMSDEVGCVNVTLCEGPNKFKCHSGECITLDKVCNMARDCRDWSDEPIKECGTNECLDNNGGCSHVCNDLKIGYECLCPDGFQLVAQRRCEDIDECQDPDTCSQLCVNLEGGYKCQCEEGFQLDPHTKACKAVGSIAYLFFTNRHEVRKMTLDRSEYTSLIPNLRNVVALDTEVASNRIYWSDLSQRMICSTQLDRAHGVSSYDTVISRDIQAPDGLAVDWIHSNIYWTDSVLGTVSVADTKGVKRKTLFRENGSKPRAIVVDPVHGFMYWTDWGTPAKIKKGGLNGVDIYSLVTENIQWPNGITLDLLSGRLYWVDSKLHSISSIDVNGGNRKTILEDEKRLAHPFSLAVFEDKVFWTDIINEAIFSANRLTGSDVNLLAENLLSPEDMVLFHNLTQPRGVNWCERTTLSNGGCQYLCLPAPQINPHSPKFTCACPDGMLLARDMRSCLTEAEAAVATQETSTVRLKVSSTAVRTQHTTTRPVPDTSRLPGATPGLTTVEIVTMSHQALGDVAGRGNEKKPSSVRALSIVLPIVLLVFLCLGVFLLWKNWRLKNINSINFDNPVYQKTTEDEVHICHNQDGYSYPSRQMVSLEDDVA
Sequence of UniProt Q6VN20 (Q6VN20 whole entry, one chain of several): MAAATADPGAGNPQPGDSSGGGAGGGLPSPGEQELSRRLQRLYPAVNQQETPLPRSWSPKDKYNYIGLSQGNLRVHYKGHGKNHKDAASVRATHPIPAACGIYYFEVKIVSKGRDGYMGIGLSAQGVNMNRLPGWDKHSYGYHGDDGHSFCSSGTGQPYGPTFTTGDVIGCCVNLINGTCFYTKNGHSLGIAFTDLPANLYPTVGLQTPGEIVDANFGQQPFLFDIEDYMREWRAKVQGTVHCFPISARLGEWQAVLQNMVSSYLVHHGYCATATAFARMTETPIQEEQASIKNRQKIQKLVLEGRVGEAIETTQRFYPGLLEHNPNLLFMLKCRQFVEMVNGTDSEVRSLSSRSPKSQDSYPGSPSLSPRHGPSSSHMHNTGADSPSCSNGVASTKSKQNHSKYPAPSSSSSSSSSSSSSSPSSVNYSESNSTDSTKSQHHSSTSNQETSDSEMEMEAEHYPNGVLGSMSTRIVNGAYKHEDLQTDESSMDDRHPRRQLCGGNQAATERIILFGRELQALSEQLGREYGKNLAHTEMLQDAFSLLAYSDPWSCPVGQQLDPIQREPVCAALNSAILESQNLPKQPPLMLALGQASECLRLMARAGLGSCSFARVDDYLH
Sequence of UniProt Q96DH6 (Q96DH6 whole entry, one chain of several): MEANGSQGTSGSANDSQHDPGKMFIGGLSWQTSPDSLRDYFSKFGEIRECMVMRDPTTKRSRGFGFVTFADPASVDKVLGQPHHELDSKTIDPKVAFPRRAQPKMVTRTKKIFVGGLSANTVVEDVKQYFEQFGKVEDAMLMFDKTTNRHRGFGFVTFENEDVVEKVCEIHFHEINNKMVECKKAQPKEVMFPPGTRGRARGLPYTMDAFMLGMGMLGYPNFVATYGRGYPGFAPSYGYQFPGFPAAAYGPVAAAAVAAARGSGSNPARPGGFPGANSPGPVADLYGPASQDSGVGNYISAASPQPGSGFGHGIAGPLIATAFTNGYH
Sequence of UniProt Q8NI36 (Q8NI36 whole entry, one chain of several): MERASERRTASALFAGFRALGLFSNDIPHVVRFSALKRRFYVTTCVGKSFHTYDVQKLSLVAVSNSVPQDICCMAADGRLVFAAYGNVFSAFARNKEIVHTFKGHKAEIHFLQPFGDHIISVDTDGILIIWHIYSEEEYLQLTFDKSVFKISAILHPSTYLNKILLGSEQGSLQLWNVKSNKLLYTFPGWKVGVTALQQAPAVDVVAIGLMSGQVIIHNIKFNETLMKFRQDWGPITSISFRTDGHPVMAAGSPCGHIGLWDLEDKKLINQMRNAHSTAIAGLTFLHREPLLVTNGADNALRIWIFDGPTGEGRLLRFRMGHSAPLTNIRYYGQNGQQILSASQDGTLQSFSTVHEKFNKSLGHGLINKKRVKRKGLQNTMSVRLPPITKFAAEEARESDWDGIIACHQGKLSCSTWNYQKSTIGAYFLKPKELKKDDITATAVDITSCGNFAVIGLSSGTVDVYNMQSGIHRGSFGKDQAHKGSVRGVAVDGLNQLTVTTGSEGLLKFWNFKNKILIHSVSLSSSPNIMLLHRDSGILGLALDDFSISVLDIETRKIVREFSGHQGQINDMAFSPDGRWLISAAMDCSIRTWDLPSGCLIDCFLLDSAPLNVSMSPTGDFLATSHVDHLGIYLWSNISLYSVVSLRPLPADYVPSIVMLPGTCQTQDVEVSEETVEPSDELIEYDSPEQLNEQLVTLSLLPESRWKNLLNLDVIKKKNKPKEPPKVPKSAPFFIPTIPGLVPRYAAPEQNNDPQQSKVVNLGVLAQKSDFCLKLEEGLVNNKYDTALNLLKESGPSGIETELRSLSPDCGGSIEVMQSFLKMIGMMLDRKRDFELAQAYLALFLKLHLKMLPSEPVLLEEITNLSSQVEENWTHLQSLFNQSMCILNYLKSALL

Target	NP40-soluble protein abundance (concentration: 1mM)	NP40-soluble protein abundance (concentration: 2mM)	NP40-soluble protein abundance (concentration: 4mM)	NP40-soluble protein abundance (concentration: 6mM)	NP40-soluble protein abundance (concentration: 8mM)	NP40-soluble protein abundance (concentration: 10mM)
H0YNP8|Q99081-3|Q99081 (UniProt Q99081)	0.923 ± 0.056	0.935 ± 0.039	0.915 ± 0.041	0.938 ± 0.027	0.916 ± 0.018	0.921 ± 0.046
G3V0H0|O43913|O43913-2 (UniProt O43913)	1.03 ± 0.12	1.01 ± 0.097	1.02 ± 0.08	1 ± 0.13	1.08 ± 0.078	1.02 ± 0.061
UniProt A7KAX9|A7KAX9-2	0.937 ± 0.054	0.91 ± 0.046	0.908 ± 0.0074	0.907 ± 0.024	0.904 ± 0.04	0.941 ± 0.018
J3KNW7|Q9Y592|Q9Y592-2 (UniProt Q9Y592)	1.06 ± 0.072	0.9299 ± 0.0068	1.02 ± 0.032	1.04 ± 0.028	1.07 ± 0.062	0.993 ± 0.077
D6REA1|Q9H173|D6RIU8 (UniProt Q9H173)	0.922 ± 0.083	0.938 ± 0.046	0.92 ± 0.083	0.929 ± 0.11	0.917 ± 0.063	0.8663 ± 0.0052
J3KPP4|O95232 (UniProt O95232)	2.04 ± 0.11	2.06 ± 0.14	2.12 ± 0.1	2.32 ± 0.14	2.27 ± 0.13	2.32 ± 0.18
A0A0X1KG71 (UniProt Q8WX92)	0.9808 ± 0.0083	0.989 ± 0.012	0.9482 ± 0.0081	0.959 ± 0.033	0.959 ± 0.022	0.956 ± 0.023
A0A087WYN9|Q7Z478 (UniProt Q7Z478)	2.24 ± 0.062	2.31 ± 0.051	2.45 ± 0.092	2.57 ± 0.045	2.68 ± 0.07	2.74 ± 0.062
E7EUT5|P04406 (UniProt P04406)	1.01 ± 0.012	0.959 ± 0.074	0.9969 ± 0.0069	0.939 ± 0.043	0.954 ± 0.024	0.944 ± 0.059
A0A0A0MTB8|Q8NI36 (UniProt Q8NI36)	1.21 ± 0.057	1.37 ± 0.057	1.68 ± 0.13	1.86 ± 0.23	2.12 ± 0.14	2.17 ± 0.17
A0A0A0MSV9|A0A0G2JH37|A0A0G2JKZ1|A2AB90|O15533|O15533-2|O15533-3 (UniProt O15533)	1.04 ± 0.066	1.02 ± 0.067	0.986 ± 0.028	0.968 ± 0.047	0.99 ± 0.085	0.984 ± 0.088
C9J0K6|P30626|P30626-2|P30626-3 (UniProt P30626)	0.887 ± 0.066	0.921 ± 0.078	0.892 ± 0.039	0.911 ± 0.072	0.896 ± 0.011	0.811 ± 0.12
UniProt O15169|O15169-2	1.05 ± 0.17	0.887 ± 0.14	0.982 ± 0.19	1.07 ± 0.18	1 ± 0.047	1.15 ± 0.21
MED7 (UniProt O43513)	1.23 ± 0.3	1.17 ± 0.091	1.09 ± 0.056	1.2 ± 0.37	1.23 ± 0.26	1.28 ± 0.34
A0A0A0MTC1|A0A0A0MTR7 (UniProt Q63HN8)	1.15 ± 0.14	1.11 ± 0.096	1.12 ± 0.083	1.03 ± 0.074	1.2 ± 0.049	1.11 ± 0.031
B1AK44|Q9UI95 (UniProt Q9UI95)	0.999 ± 0.022	0.937 ± 0.037	0.978 ± 0.024	1.01 ± 0.087	1.05 ± 0.086	0.993 ± 0.059
G5E9W3|Q9UKF6 (UniProt Q9UKF6)	1.09 ± 0.073	1.1 ± 0.029	1.14 ± 0.025	1.11 ± 0.048	1.14 ± 0.029	1.18 ± 0.052
UniProt O14524	0.824 ± 0.11	0.887 ± 0.1	0.841 ± 0.017	0.899 ± 0.066	0.872 ± 0.029	0.896 ± 0.036
H3BSH7|Q969X6|Q969X6-3 (UniProt Q969X6)	1.1 ± 0.14	1.21 ± 0.03	1.26 ± 0.058	1.425 ± 0.0083	1.46 ± 0.084	1.78 ± 0.047
A0A0B4J220 (UniProt E9PRG8)	1.02 ± 0.028	1.11 ± 0.066	1.27 ± 0.17	1.31 ± 0.091	1.42 ± 0.27	1.56 ± 0.23
A0A0G2JPP5|Q14160|Q14160-3|A0A0G2JNZ2 (UniProt Q14160)	0.973 ± 0.016	0.96 ± 0.02	0.9694 ± 0.0075	0.98 ± 0.023	0.93 ± 0.021	0.941 ± 0.031
H0YM92|J3KMZ9|P01130|P01130-5|H0YMD1|P01130-4 (UniProt P01130)	0.962 ± 0.026	0.977 ± 0.016	0.981 ± 0.023	0.966 ± 0.029	0.9771 ± 0.0072	0.987 ± 0.016
B4DHE8|Q96DH6 (UniProt Q96DH6)	1.02 ± 0.045	1.02 ± 0.058	0.994 ± 0.065	0.993 ± 0.08	0.983 ± 0.071	0.972 ± 0.079
B7ZBK4|Q92664 (UniProt Q92664)	1.02 ± 0.021	1.03 ± 0.035	1 ± 0.042	0.9904 ± 0.0034	0.989 ± 0.026	0.976 ± 0.053
E9PRY8|P29692|P29692-2|P29692-3|P29692-4 (UniProt P29692)	0.959 ± 0.054	0.931 ± 0.034	0.894 ± 0.03	0.912 ± 0.091	0.88 ± 0.042	0.865 ± 0.015
J9JID7|Q03252 (UniProt Q03252)	1 ± 0.066	0.943 ± 0.063	1.01 ± 0.065	1.06 ± 0.037	1.03 ± 0.047	1.09 ± 0.059
A0A0D9SEU5|Q6VN20|Q6VN20-3|R4GMX8 (UniProt Q6VN20)	0.968 ± 0.017	0.944 ± 0.05	0.979 ± 0.02	0.996 ± 0.11	0.935 ± 0.028	0.951 ± 0.036
H0Y6E7|H3BT71|P38159|P38159-2 (UniProt P38159)	1.13 ± 0.068	1.22 ± 0.042	1.34 ± 0.046	1.56 ± 0.087	1.62 ± 0.026	1.79 ± 0.064
F8W057|Q9GZN1|Q9GZN1-2 (UniProt Q9GZN1)	1.07 ± 0.034	1.11 ± 0.034	1.1 ± 0.065	1.03 ± 0.089	1.2 ± 0.028	1.17 ± 0.089
E9PJI1|Q92993-3|Q92993-4|Q92993|Q92993-2 (UniProt Q92993)	1.06 ± 0.12	0.959 ± 0.11	1.13 ± 0.17	1.1 ± 0.19	1.06 ± 0.21	1.13 ± 0.1
